Measurements reported in PubChem BioAssay (NCI).
About 83,000 compounds went through this panel and 20% of them were active in at least one assay; those are over-represented in the sample as a whole.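 A percent growth of 40 corresponds to 60% growth inhibition; 0 means no net growth; -100 means all cells died. Active threshold: below 10.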 Unmarked numbers belong to inactive results. Calls of active or inactive are those of the source.

test system: HL-60(TB) leukemia; experiment: NCI-60 one-dose screen, 48 h (100 = growth as untreated, 0 = no growth, -100 = all killed); conditions: 10 µM unless noted

Row | Structure (SMILES) | growth
1 | COc1cc2nc(-c3ccc(C(F)(F)F)cc3)cc(OCCN3CCCCC3)c2cc1OC | 58.6%
2 | CCN1CCN(Cc2ccc(Cc3ncc(F)c(-c4cc(F)c5nc(C)n(C(C)C)c5c4)n3)nc2)CC1 | 27.3%
3 | C#Cc1ccc(-n2c(/C=C/c3ccc4ccccc4n3)nc3ncccc3c2=O)cc1 | -34.6% (active)
4 | NCCCN(CCCN)CCCNCc1c2ccccc2c(CNCCCN(CCCN)CCCN)c2ccccc12 | 100%
5 | O=C(NCCCNc1cc(-c2cn(-c3ccccc3)nc2-c2cccc(O)c2)ccn1)c1cccc(O)c1 | 35.2%
6 | CC1(C)CC(C(=O)OCCCCCCCCCCC[P+](c2ccccc2)(c2ccccc2)c2ccccc2)C(C)(C)N1O (stereo not given) | -70.8% (active)
7 | COc1cc(-c2nn(-c3cccc(NC(=O)c4cccc(C(F)(F)F)c4)c3)cc2-c2ccncc2)ccc1Cl | 1.93% (active)
8 | COCCOCCOCc1n(Cc2ccc3ccccc3n2)c2ccccc2[n+]1Cc1ccc2ccccc2n1 | -42.9% (active)
9 | COCCNc1ccc2c3c(cccc13)C(=O)N(CCN(C)C)C2=O | -17% (active)
10 | CN1CCN(Cc2ccc(NC(=O)c3[nH]ncc3Nc3cc(OC4CCCC4)ncn3)cc2)CC1 | -12.7% (active)
11 | CCCCN1c2nc3ccccc3cc2Sc2cc3ccccc3nc21 | 101%
12 | C[C@@H](C[C@H](CCOCc1cccnc1)c1ccccc1)c1cc2ccccc2o1 | 98%
13 | CNC(=O)NCC1OC(n2cnc3c(NC(=O)Nc4ccccc4)ncnc32)C(O[Si](C)(C)C(C)(C)C)C1CC(=O)N(C)OC (stereo not given) | -33.1% (active)
14 | CCCCCN(CCCCC)CC(O)c1c(Cl)ccc2ccccc12 (stereo not given) | 87.6%
15 | O=C(NCc1ccc2c(c1)OCO2)NCC1CCCC(CNC(=O)NCc2ccc3c(c2)OCO3)C1 (stereo not given) | 108%
16 | COc1ccc(CC2c3cc(OC)c(OC)cc3CC[N+]2(C)CCC(=O)OCCCCCOC(=O)CC[N+]2(C)CCc3cc(OC)c(OC)cc3C2Cc2ccc(OC)c(OC)c2)cc1OC (stereo not given) | 82.9%
17 | O=C(Cc1ccccc1)C(F)(F)F | 95%
18 | Cc1ccc(NC(=O)Cc2ccc(/C=C/C(=O)c3ncc[nH]3)cc2)cc1 | 27.5%
19 | Cc1cc(C)nc(SC2=C(Nc3cccc(Cl)c3)C(=O)N(Cc3ccccc3)C2=O)n1 | 18.1% [30 µM]
20 | CCOC(=O)COc1ccc2c(c1)O/C(=C\c1ccc(O)cc1)C2=O | 112%

Row | Structure (SMILES) | growth
21 | CCN1C(=S)N(CC)C2Nn3c(s/c(=C4\C(=O)N(C)c5ccccc54)c3=O)=NC21 (stereo not given) | 6.45% (active)
22 | Cc1[nH]c(-c2nc3ccccc3[nH]2)c(C)c1C(=O)N1CCc2sccc2C1 | 99.3%
23 | Cn1cc(-c2csc(-c3cn(C)c4ccc(Br)cc34)n2)c2cnccc21 | -58.4% (active)
24 | O=C(c1nc2ccccc2[nH]1)C1C(c2ccc([N+](=O)[O-])cc2)C2CC3CCCCC3N2[C@@]12C(=O)Nc1cc(Cl)ccc12 (stereo not given in full) | 8.45% (active)
25 | Cc1nn(-c2nc3ccccc3[nH]2)c2c1C(c1ccc3c(c1)OCO3)CC(=O)N2 (stereo not given) | -24.3% (active)
26 | COc1ccc(/C=C/C(=O)c2cc3c(N)c(C(=O)Nc4cccc(Cl)c4C)sc3nc2C)cc1 | 4.92% (active)
27 | Fc1cccc(CNc2c3ccccc3nc3ccccc23)c1 | 47%
28 | CCCCCCCCN1C(=O)/C(=c2\sc3n(c2=O)C2C(NN=3)N(CC)C(=O)N2CC)c2ccccc21 (stereo not given) | 114%
29 | O=C(CCc1nnc2sc(-c3cc(O)c(O)c(O)c3)nn12)c1nc2ccccc2[nH]1 | 100%
30 | O=C(Nc1ncc(Cc2cc(C(F)(F)F)ccc2Cl)s1)c1cccs1 | 30.6%
31 | CCOC(=O)Cc1cnn(C)c1NC(=O)c1ccc(Cl)cc1NC(C)=O | 102%
32 | CN1CCN(c2ccc(NC(=O)c3cncnc3Nc3ccc4c(ccn4Cc4cccc(F)c4)c3)cc2)CC1 | -54.3% (active)
33 | CC(C)CCC[C@@H](C)[C@H]1CCC2C3=CCC4C(=O)C=CC(=O)C4C3CC[C@@]21C (stereo not given in full) | -5.46% (active)
34 | O=C1/C(=C/c2ccc3c(c2)OCO3)SC(=S)N1CCc1ccc(O)cc1 | 90.9%
35 | Cc1cc(C#Cc2ccccc2)ccc1-n1c(/C=C/c2ccc(F)cc2)nc2ccccc2c1=O | 34.3%
36 | c1ccc(-c2cn3c(ccc4ccccc43)n2)cc1 | 24.4%
37 | Oc1ccc(Cc2ccccc2)c2cccnc12 | -15.8% (active)
38 | O=C(CCl)Oc1ccc([N+](=O)[O-])cc1 | 107%
39 | c1ccc2c(N=NSc3ncnc4nc[nH]c34)c3ccccc3nc2c1 | -5.76% (active)
40 | CCOC(=O)c1cc2cccc(OC)c2oc1=O | 117%
